From PubChem BioAssay
Several values for one entry are separate records, joined by “and”; a condition that tells them apart may be missing. Equal entries are not always repeated. Results filed as inconclusive are left out. Activity calls are given as the source filed them.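 Rule for the calls, unless noted: active = normalized viability below 100% at a tested concentration; inactive = the rest.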

Key:
[1] = compounds altering circadian rhythm period length – cell-based, LOPAC library, luminescence reporter (AID 2774; call rule not given here;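 note: values are relative to mean of DMSO wells on each plate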); conditions: circadian reporter cells, at 7 µM, actives lie on both sides
[2] = compounds altering viability of human ES cells (AID 493140; call rule not given here;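 note: cells exposed to compounds for four days before counting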); conditions: human embryonic stem cell survival screen; stronger effect = higher value
[3] = P. berghei load reduction in hepatocytes – cell-based, HepG2, luciferase luminescence, HepG2 viability, primary screen (AID 624349; in the data active = parasite load remaining mostly below about 12%, no sharp cut-off; inactive = mostly above about 10%;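 note: 100% = mean of DMSO negative control wells on the same plate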); conditions: P. berghei liver stage in HepG2, luciferase luminescence, concentration not given here; parasite load remaining: stronger effect = lower value; viability: measured here: HepG2 viability without parasites
[4] = test system: Hepatitis C virus NS3 helicase; test: blockers of NS3h binding to ssDNA – biochemical, fluorescence polarization, LOPAC1280 library, primary screen (AID 687035; in the data active = inhibition above about 37%); conditions: Purified HCV NS3 helicase, Cy5-dT15 ssDNA binding fluorescence polarization; stronger effect = higher value; concentration not given here
[5] = compounds altering Cy5-DNA-NS3h complex signal – biochemical, LOPAC1280, artefact control for HCV NS3 helicase inhibitor project (AID 687037; call rule not given here); conditions: Cy5-DNA-NS3h complex fluorescence interference counterscreen
[6] = viability loss in pontine glioma line – cell-based, SU-DIPG-XVII, MIPE5.0, CellTiter-Glo, qHTS, dose response (AID 1347060; cut-off not given, nearly all actives have AC50 up to about 26 µM;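 for AC50: cells exposed to compound for 48 hours before viability readout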); conditions: CellTiter-Glo ATP luminescence
[7] = viability loss in pontine glioma line – cell-based, SU-DIPG-XIII, MIPE5.0, CellTiter-Glo, qHTS, dose response (AID 1347064; cut-off not given, nearly all actives have AC50 up to about 23 µM); conditions: CellTiter-Glo ATP luminescence
[8] = JHH-DIPG-1 glioma cell viability, MIPE5.0 library, CellTiter-Glo luminescence, qHTS (AID 1347067; cut-off not given, nearly all actives have AC50 up to about 26 µM;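 note: cells exposed to compound for 48 hours before readout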); conditions: JHH-DIPG-1 glioma viability, CellTiter-Glo ATP luminescence
[9] = viability loss with induced miR-34 in A549 – imaging, A549 dox-inducible miR-34, nuclei and caspase counts, primary screen (AID 1347080;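 active = compounds whose cell count with miR-34 switched on is under 0.7 times the count with it off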); conditions: A549 miR-34 inducible, Hoechst nuclei count, 48 h
[10] = chitosan synthesis blockers in C. neoformans – flow cytometry, Cibacron Brilliant Red staining (AID 1347148; call rule not given here;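 note: compound exposure lasted three days at 37 degrees C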); conditions: Cryptococcus neoformans chitosan, stronger effect = lower value; at 10 µM unless noted
[11] = blockers of cellular phospholipid synthesis – cell-based, LOPAC library, screen 4, primary screen (AID 1347384; call rule not given here); conditions: animal cells, phospholipid biosynthesis inhibition screen; at 10 µM
[12] = galactose survival enhancers in mitochondrial complex I cybrids – cell-based, galactose medium, ATP luminescence, primary screen (AID 1645843;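 active = z-score of at least 1.8 in each of two replicates, scored against plate mean and spread of sample wells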;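 note: positive z means more ATP and so rescue of galactose-driven cybrid death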); conditions: complex I mutant cybrid cells, 72 h, stronger effect = higher value
[13] = growth inhibition of DIPG cells – cell-based, MIPE5.0 library, qHTS (AID 1347068; cut-off not given, nearly all actives have IC50 up to about 30 µM); conditions: SU-DIPG-XXV viability
[14] = MELAS cybrid and Rieske KO viability enhancers – cell-based, MELAS cybrids, Rieske KO mouse fibroblasts, CellTiter-Glo, primary screen (AID 1508586;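 active = mean z-score across replicates of 1.96 or higher in either the MELAS or the Rieske mutant cell line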;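 note: z relative to plate mean and SD of compound and empty wells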); conditions: low glucose
[15] = drug combination growth inhibition, ovarian cancer – cell-based, oncology-focused library, rucaparib conditional, profiling panel (AID 1508598); conditions: patient-derived ovarian cancer cells, CellTiter-Glo viability, 144 h, stronger effect = lower value
[16] = viability loss in pontine glioma line – cell-based, SU-DIPG-XXV, MIPE5.0, CellTiter-Glo, qHTS, dose response (AID 1347065; cut-off not given, nearly all actives have AC50 up to about 26 µM;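 note: cells exposed to compound for 48 hours before ATP readout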); conditions: CellTiter-Glo ATP luminescence
[17] = stronger effect = lower value, cell number ratio, induced over uninduced
[18] = measured here: relative caspase fold change +Dox/-Dox
[19] = measured here: total cells with miR-34 induction, stronger effect = lower value
[20] = measured here: total cells without miR-34 induction

O=S(=O)(c1cccc2c(I)cccc12)N1CCCNCC1
7300 and 3130: cell count [9, 20]
0.686 and 1.04: fold change [9, 18]
inactive: period change [1] 0.03 h | survival [2] 70.8 | parasite load remaining [3] 33.8% | inhibition [4] -1% | fluorescence ratio (interference) [5] 0.9 | outcome [6] | outcome [7] | outcome [8] | fold change [9, 17] 0.977 and 0.963 | fold fluorescence [10] 13.8 [at 120.1 µM] | outcome [11] | z-score [12] -0.91
7130 and 3010: cell count [9, 19]
77.3%: viability [3]

Cn1cc(-c2ccc3c(c2)CCN3C(=O)Cc2cccc(C(F)(F)F)c2)c2c(N)ncnc21
inactive: outcome [6] | outcome [7] | outcome [8] | outcome [13] | fold change [9, 17] 0.811 | z-score ([14]; MELAS cybrid survival, CellTiter-Glo 48 h, stronger effect = higher value) -0.412 | viability ([15]; at 0.000305 µM, OCI-C5x cells, with rucaparib 10 µM, 100% = cells with rucaparib alone) 120% | viability ([15]; at 0.000305 µM, OCI-C5x cells, without rucaparib) 118% | viability ([15]; at 0.00122 µM, OCI-C5x cells, with rucaparib 10 µM, 100% = cells with rucaparib alone) 116% | viability ([15]; at 0.00122 µM, OCI-C5x cells, without rucaparib) 114% | viability ([15]; at 0.00488 µM, OCI-C5x cells, with rucaparib 10 µM, 100% = cells with rucaparib alone) 116% | viability ([15]; at 0.00488 µM, OCI-C5x cells, without rucaparib) 115% | viability ([15]; at 0.00488 µM, OCI-P5x cells, without rucaparib) 101% | viability ([15]; at 0.0195 µM, OCI-C5x cells, with rucaparib 10 µM, 100% = cells with rucaparib alone) 107% | viability ([15]; at 0.0195 µM, OCI-C5x cells, without rucaparib) 114% | viability ([15]; at 0.0195 µM, OCI-P5x cells, without rucaparib) 107% | viability ([15]; at 0.0781 µM, OCI-C5x cells, with rucaparib 10 µM, 100% = cells with rucaparib alone) 106% | viability ([15]; at 0.0781 µM, OCI-C5x cells, without rucaparib) 113% | viability ([15]; at 0.0781 µM, OCI-P5x cells, without rucaparib) 101% | viability ([15]; at 0.313 µM, OCI-C5x cells, with rucaparib 10 µM, 100% = cells with rucaparib alone) 109% | viability ([15]; at 0.313 µM, OCI-C5x cells, without rucaparib) 125% | viability ([15]; at 0.313 µM, OCI-P5x cells, without rucaparib) 107% | viability ([15]; at 1.25 µM, OCI-C5x cells, with rucaparib 10 µM, 100% = cells with rucaparib alone) 123% | viability ([15]; at 1.25 µM, OCI-C5x cells, without rucaparib) 144% | viability ([15]; at 1.25 µM, OCI-P5x cells, without rucaparib) 109%
0.484: fold change [9, 18]
5820: cell count [9, 20]
active: viability ([15]; at 0.000305 µM, OCI-P5x cells, with rucaparib 20 µM, 100% = cells with rucaparib alone) 89.4% | viability ([15]; at 0.000305 µM, OCI-P5x cells, without rucaparib) 96.4% | viability ([15]; at 0.00122 µM, OCI-P5x cells, with rucaparib 20 µM, 100% = cells with rucaparib alone) 90.8% | viability ([15]; at 0.00122 µM, OCI-P5x cells, without rucaparib) 99.7% | viability ([15]; at 0.00488 µM, OCI-P5x cells, with rucaparib 20 µM, 100% = cells with rucaparib alone) 92.8% | viability ([15]; at 0.0195 µM, OCI-P5x cells, with rucaparib 20 µM, 100% = cells with rucaparib alone) 98% | viability ([15]; at 0.0781 µM, OCI-P5x cells, with rucaparib 20 µM, 100% = cells with rucaparib alone) 88% | viability ([15]; at 0.313 µM, OCI-P5x cells, with rucaparib 20 µM, 100% = cells with rucaparib alone) 79.9% | viability ([15]; at 1.25 µM, OCI-P5x cells, with rucaparib 20 µM, 100% = cells with rucaparib alone) 74.9% | viability ([15]; at 5 µM, OCI-C5x cells, with rucaparib 10 µM, 100% = cells with rucaparib alone) 7.91% | viability ([15]; at 5 µM, OCI-C5x cells, without rucaparib) 79% | viability ([15]; at 5 µM, OCI-P5x cells, with rucaparib 20 µM, 100% = cells with rucaparib alone) 53% | viability ([15]; at 5 µM, OCI-P5x cells, without rucaparib) 69.3%
4720: cell count [9, 19]
-1.76: z-score ([14]; Rieske KO mouse fibroblast survival, CellTiter-Glo 72 h)

CC(C)Oc1ccc(-c2nc(-c3cccc4c3CC[C@@H]4NCCO)no2)cc1C#N
active: AC50 [6] 20.9 µM | AC50 [16] 16.6 µM

CC#Cc1cncc(-c2ccc3c(c2)[C@@]2(N=C(C)C(N)=N2)C2(CCC(OC)CC2)C3)c1 (stereo not given in full)
inactive: outcome [6] | outcome [7] | outcome [13]

COc1ncc(Nc2ncc(C(C)N3CCN(S(C)(=O)=O)CC3)cc2-c2nc(C)nc(N)n2)cc1F (stereo not given)
active: AC50 [6] 0.934 µM | AC50 [16] 0.235 µM
